# From PubChem BioAssay (NCI)
# This is part of a sample that, as a whole, favours compounds with a hit. Of some 79,000 tested, about 15% had one in any assay. Activity calls are given as the source filed them. Cut-off read from the data, not from the text of the source: active = growth inhibition above about 70%; inactive = the rest. Where a SMILES comes first, the peptide text is derived from it.
# Assay: NCI Yeast Anticancer Drug Screen. Data for the cln2 rad14 strain (AID 165);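 note: 0% = growth equal to vehicle treated cultures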
# Conditions: S. cerevisiae cln2 rad14 strain, at 50.0 µM, active compounds read high
# Outline: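 Growth of compound-exposed yeast (cln2 rad14 genotype) measured and expressed as inhibition relative to vehicle.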
row,Structure (SMILES),growth inhibition
1,Cn1ncc2c(NCCc3ccccc3)nc(Cl)nc21,11.2% (inactive)
2,Cn1c(-c2ccccc2)c2c(=O)oc3ccccc3c2c1-c1ccccc1,1.8% (inactive)
3,O=C(NC1CCCCC1Cl)C1CCCCC1 (stereo not given),5.4% (inactive)
4,O=C1OC(c2ccc([N+](=O)[O-])cc2)=N/C1=C\c1ccccc1,5.45% (inactive)
5,CC1=CC(=O)C2C(C)(C)CCCC2(C)C1(O)CCc1ccoc1 (stereo not given),92.2% (active)
6,CN(CC1CCCCC1=O)CC1CCCCC1=O (stereo not given),-8.8% (inactive)
7,N#CCc1ccccc1S(=O)(=O)O,-9.75% (inactive)
8,NC(=O)C(=CNC(=S)Nc1cccc(C(F)(F)F)c1)C(N)=O,16.4% (inactive)
9,CCSC(OC(C)=O)C(Nc1ccc([N+](=O)[O-])cc1[N+](=O)[O-])C(OC(C)=O)C(OC(C)=O)C(COC(C)=O)OC(C)=O (stereo not given),17.2% (inactive)
10,CCOC(CN(C(C)C)C(C)C)OCC,13.8% (inactive)
11,CCOC(=O)N(c1ccccc1)c1ccccc1,5.65% (inactive)
12,COc1ccc(/C(C)=N/[O-])cc1CS[n+]1ccccc1,-4.4% (inactive)
13,COc1ccc2c(c1)C=C(C(C)(C)C)NS2(=O)=O,-12.7% (inactive)
14,O=C(Nc1ccc(CCc2ccc(NC(=O)C34CC5CC(CC(C5)C3)C4)cc2)cc1)C12CC3CC(CC(C3)C1)C2,-0.45% (inactive)
15,CC(C)OC(=O)Oc1ccc(Cl)cc1,-46.1% (inactive)
16,Cc1ccc(/C(O)=C/C(=O)C(=O)NC23CC4CC(CC(C4)C2)C3)cc1,24.9% (inactive)
17,COC(=O)c1cc2ccccc2n1C,16.1% (inactive)
18,c1ccc(-c2nc3ccccc3nc2SCc2cccnc2)cc1,-18.2% (inactive)
19,COc1ccc(NC(N)=O)cc1,-1.25% (inactive)
20,COc1cc(/C=C2\C(=O)N(C(=O)c3ccc(NC(C)=O)cc3)N=C2C)ccc1O,-40.4% (inactive)

row,Structure (SMILES),growth inhibition
1,C/C=C/C[P+](Cc1ccccc1)(c1ccccc1)c1ccccc1,-32.1% (inactive)
2,O=C(O)CSc1ncccc1[N+](=O)[O-],12.9% (inactive)
3,FC(F)(F)c1ccc(C2SCc3nc4ccccc4n32)cc1 (stereo not given),-0.5% (inactive)
4,CC1CC(C)OC(C)(c2ccccc2)O1 (stereo not given),-33.1% (inactive)
5,COc1ccc(-n2cc3c(=O)nccc-3c3ccccc32)cc1OC,-10.6% (inactive)
6,Cc1cc(Cl)nc(/N=C(\N)Nc2ccc(Cl)c(Cl)c2)n1,-11.7% (inactive)
7,NC(CCCO)C(=O)O (stereo not given),8.6% (inactive)
8,Oc1ccccc1C1SCSCS1,-3.3% (inactive)
9,O=C1NN2CCCN=C2c2ncccc21,17.1% (inactive)
10,CCC(=O)OC1CCC2(C)C(=CCC3C2CCC2(C)C(C(C)CCCC(C)C)CCC32)C1 (stereo not given),4.45% (inactive)
11,Cc1ccc(S/C=C/Sc2ccc(C)cc2)cc1,-14.6% (inactive)
12,O=C1OC(Nc2ccccc2)C(Cl)=C1Cl (stereo not given),20.3% (inactive)
13,CCCCOC(=O)Nc1ccccc1OCC,-48.4% (inactive)
14,Cc1cccc(NC(C(=O)O)c2ccccc2)c1 (stereo not given),-65.2% (inactive)
15,O=C(/C=C/c1ccccc1)OCCCl,-14.1% (inactive)
16,CCCCCCCCCCCCCCCCCCNc1ccccc1,-29.8% (inactive)
17,CC(C)=CC(=O)OC1C2C(CC(C)C3C(O)CC(=O)C13C)OC(=O)C2C (stereo not given),17.8% (inactive)
18,O=C(O)c1ccc(Nc2nc3ccccc3nc2-c2cccs2)cc1,20.7% (inactive)
19,CSCCC(N)C(=O)NC(CCSC)C(=O)O (stereo not drawn) (H-Met-Met-OH; configuration not given here),-25.1% (inactive)
20,O=C(NC(=O)C(Cl)Cl)OC1c2cc(Cl)ccc2-c2c(Cl)cc(Cl)cc21 (stereo not given),98.8% (active)

# Assay: NCI Yeast Anticancer Drug Screen. Data for the bub3 strain (AID 167)
# Conditions: S. cerevisiae bub3 mutant strain, at 50.0 µM, active compounds read high
# Outline: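 Growth of a checkpoint-deficient yeast mutant is measured after compound exposure. Values represent inhibition relative to vehicle.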
row,Structure (SMILES),growth inhibition
1,Cn1ncc2c(NCCc3ccccc3)nc(Cl)nc21,8.1% (inactive)
2,Cn1c(-c2ccccc2)c2c(=O)oc3ccccc3c2c1-c1ccccc1,8.25% (inactive)
3,O=C(NC1CCCCC1Cl)C1CCCCC1 (stereo not given),-6.7% (inactive)
4,O=C1OC(c2ccc([N+](=O)[O-])cc2)=N/C1=C\c1ccccc1,6.25% (inactive)
5,CC1=CC(=O)C2C(C)(C)CCCC2(C)C1(O)CCc1ccoc1 (stereo not given),89.7% (active)
6,CN(CC1CCCCC1=O)CC1CCCCC1=O (stereo not given),19% (inactive)
7,N#CCc1ccccc1S(=O)(=O)O,5.05% (inactive)
8,NC(=O)C(=CNC(=S)Nc1cccc(C(F)(F)F)c1)C(N)=O,5.5% (inactive)
9,CCSC(OC(C)=O)C(Nc1ccc([N+](=O)[O-])cc1[N+](=O)[O-])C(OC(C)=O)C(OC(C)=O)C(COC(C)=O)OC(C)=O (stereo not given),-0.6% (inactive)
10,CCOC(CN(C(C)C)C(C)C)OCC,-16.6% (inactive)
11,CCOC(=O)N(c1ccccc1)c1ccccc1,5% (inactive)
12,COc1ccc(/C(C)=N/[O-])cc1CS[n+]1ccccc1,59.2% (inactive)
13,COc1ccc2c(c1)C=C(C(C)(C)C)NS2(=O)=O,59% (inactive)
14,O=C(Nc1ccc(CCc2ccc(NC(=O)C34CC5CC(CC(C5)C3)C4)cc2)cc1)C12CC3CC(CC(C3)C1)C2,-0.25% (inactive)
15,CC(C)OC(=O)Oc1ccc(Cl)cc1,-11.8% (inactive)
16,Cc1ccc(/C(O)=C/C(=O)C(=O)NC23CC4CC(CC(C4)C2)C3)cc1,15.8% (inactive)
17,COC(=O)c1cc2ccccc2n1C,-6.95% (inactive)
18,c1ccc(-c2nc3ccccc3nc2SCc2cccnc2)cc1,-30.8% (inactive)
19,COc1ccc(NC(N)=O)cc1,-6.35% (inactive)
20,COc1cc(/C=C2\C(=O)N(C(=O)c3ccc(NC(C)=O)cc3)N=C2C)ccc1O,-51% (inactive)

row,Structure (SMILES),growth inhibition
1,C/C=C/C[P+](Cc1ccccc1)(c1ccccc1)c1ccccc1,24.6% (inactive)
2,O=C(O)CSc1ncccc1[N+](=O)[O-],-32.6% (inactive)
3,FC(F)(F)c1ccc(C2SCc3nc4ccccc4n32)cc1 (stereo not given),-14.2% (inactive)
4,CC1CC(C)OC(C)(c2ccccc2)O1 (stereo not given),-18.5% (inactive)
5,COc1ccc(-n2cc3c(=O)nccc-3c3ccccc32)cc1OC,-18.6% (inactive)
6,Cc1cc(Cl)nc(/N=C(\N)Nc2ccc(Cl)c(Cl)c2)n1,6.1% (inactive)
7,NC(CCCO)C(=O)O (stereo not given),-26.6% (inactive)
8,Oc1ccccc1C1SCSCS1,-10.4% (inactive)
9,O=C1NN2CCCN=C2c2ncccc21,2.7% (inactive)
10,CCC(=O)OC1CCC2(C)C(=CCC3C2CCC2(C)C(C(C)CCCC(C)C)CCC32)C1 (stereo not given),-0.8% (inactive)
11,Cc1ccc(S/C=C/Sc2ccc(C)cc2)cc1,22.9% (inactive)
12,O=C1OC(Nc2ccccc2)C(Cl)=C1Cl (stereo not given),6.2% (inactive)
13,CCCCOC(=O)Nc1ccccc1OCC,-20.5% (inactive)
14,Cc1cccc(NC(C(=O)O)c2ccccc2)c1 (stereo not given),26.1% (inactive)
15,O=C(/C=C/c1ccccc1)OCCCl,-22.4% (inactive)
16,CCCCCCCCCCCCCCCCCCNc1ccccc1,1.15% (inactive)
17,CC(C)=CC(=O)OC1C2C(CC(C)C3C(O)CC(=O)C13C)OC(=O)C2C (stereo not given),-27.9% (inactive)
18,O=C(O)c1ccc(Nc2nc3ccccc3nc2-c2cccs2)cc1,12.2% (inactive)
19,CSCCC(N)C(=O)NC(CCSC)C(=O)O (stereo not drawn) (H-Met-Met-OH; configuration not given here),-8.95% (inactive)
20,O=C(NC(=O)C(Cl)Cl)OC1c2cc(Cl)ccc2-c2c(Cl)cc(Cl)cc21 (stereo not given),97.8% (active)
